Consider twelve compounds from PubChem BioAssay (NCATS).

Inconclusive results are not listed. The source made the active and inactive calls. Unless noted, the call rests on the fitted dose curve; in most records, active means well fitted curve in the direction sought with a large enough effect; inconclusive means small, poorly fitted or top-dose-only effect, or another doubt; inactive means no such curve, though single readings can be large; an effect the other way counts as inactive or inconclusive.

Test [1] deals with Rap guanine nucleotide exchange factor 4 (Homo sapiens) (UniProt Q8WZA2). Nature of the test: Confirmatory qHTS for agonist of cAMP-regulated guanine nucleotide exchange factor 4 (EPAC2) (AID 1645884;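 further: nucleotide exchange releases bodipy-GDP from Rap1 and this lowers its fluorescence; on the % scale 0 is the no-effect control and ±100 the full control effect; nearly all actives have a fitted effect of over 65% in size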). (qHTS replaces the single test concentration by a dilution series.)
Chain of Rap guanine nucleotide exchange factor 4 (Homo sapiens) (Q8WZA2 whole entry, looked up): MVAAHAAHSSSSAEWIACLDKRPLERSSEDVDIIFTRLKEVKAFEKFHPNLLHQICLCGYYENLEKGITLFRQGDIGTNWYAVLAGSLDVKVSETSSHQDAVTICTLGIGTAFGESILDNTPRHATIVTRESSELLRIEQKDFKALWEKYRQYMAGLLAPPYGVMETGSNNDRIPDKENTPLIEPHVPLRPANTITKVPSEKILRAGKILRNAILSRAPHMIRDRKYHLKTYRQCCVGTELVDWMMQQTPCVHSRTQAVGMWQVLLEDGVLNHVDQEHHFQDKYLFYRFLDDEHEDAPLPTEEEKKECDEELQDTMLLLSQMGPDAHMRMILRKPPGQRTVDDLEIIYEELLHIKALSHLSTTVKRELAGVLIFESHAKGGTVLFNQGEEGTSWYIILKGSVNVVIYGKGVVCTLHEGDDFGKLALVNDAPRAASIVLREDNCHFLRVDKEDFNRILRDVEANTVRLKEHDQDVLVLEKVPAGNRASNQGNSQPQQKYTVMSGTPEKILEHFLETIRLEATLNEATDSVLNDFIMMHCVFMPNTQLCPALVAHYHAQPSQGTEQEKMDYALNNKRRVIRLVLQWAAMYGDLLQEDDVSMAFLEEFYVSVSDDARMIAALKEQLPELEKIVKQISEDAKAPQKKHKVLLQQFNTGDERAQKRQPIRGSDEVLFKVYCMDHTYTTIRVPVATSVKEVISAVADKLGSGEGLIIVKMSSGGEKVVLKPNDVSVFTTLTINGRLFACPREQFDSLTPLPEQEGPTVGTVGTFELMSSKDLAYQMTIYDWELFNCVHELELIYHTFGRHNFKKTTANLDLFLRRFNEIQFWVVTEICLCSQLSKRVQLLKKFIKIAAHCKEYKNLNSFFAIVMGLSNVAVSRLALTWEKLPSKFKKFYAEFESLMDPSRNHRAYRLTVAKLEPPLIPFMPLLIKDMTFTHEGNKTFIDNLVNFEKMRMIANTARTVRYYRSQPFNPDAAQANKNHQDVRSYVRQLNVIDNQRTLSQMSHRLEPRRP
Test [2] shares this target. Nature of the test: Confirmatory qHTS for antagonist of cAMP-regulated guanine nucleotide exchange factor 4 (EPAC2) (AID 1645885). Further: nearly all actives have a fitted effect of over 25% in size. Further: potency means the concentration at half of the fitted maximal effect. On activity change, negative = inhibition: on the % scale 0 is the no-effect control and ±100 the full control effect.
A short description of test [3]: NCATS anti-infectives library activity on HEK293 viability as a counter-qHTS vs the C. elegans viability qHTS (AID 1745854).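 Further: HEK293 cells exposed to compounds for 24 hr before the viability read; on the % scale 0 is the no-effect control and ±100 the full control effect.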 An outline of the steps:
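Compound titrations (final up to 41.7 uM) were incubated with HEK293 cells for 24 hr at 37C under 5% CO2. Viable cells were quantified with CellTiter-Glo after 10 min at ambient temperature.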

Test [4] addresses Metallo-beta-lactamase type 2 (Klebsiella pneumoniae) (UniProt C7C422). Description: qHTS to identify inhibitors of the New Delhi Metallo-beta-lactamase (NDM): assay validation screen against the NCATS LOPAC Collection (AID 1794843).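 Further: nitrocefin turnover by NDM-1 measured as 485 nm absorbance at plateau; on the % scale 0 is the no-effect control and ±100 the full control effect.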 An outline of the steps: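 Enzyme 2 nM final, 50 mM HEPES pH 7.0, 1 uM ZnSO4, 0.01% Tween20; cpds in DMSO, preincub w/ enzyme; + nitrocefin (50 uM stock); A485 at plateau; no-enzyme column as blank.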

Test [5] concerns the target Glutathione peroxidase 1 (Homo sapiens) (UniProt P07203). Nature of the test: Primary qHTS Assay for Inhibitors of Recombinant Selenoprotein Glutathione Peroxidase 1 (GPX1) (AID 1845191). Further: nearly all actives have a fitted effect of over 65% in size. An outline of the steps:
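NADPH consumption tracked by fluorescence at 340/450 nm between t=0 and t=15 min, room temperature. Final mix: 10 nM GPX1, 100 nM glutathione reductase, 1 mM GSH, 0.5 mM NADPH, 0.5 mM cumene hydroperoxide, 0.01% BSA; 30 min compound–enzyme preincubation.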

For test [6], the target named is Phospholipid hydroperoxide glutathione peroxidase GPX4 (Homo sapiens) (UniProt P36969). Description: Primary qHTS Assay for Inhibitors of Recombinant Selenoprotein Glutathione Peroxidase 4 (GPX4) (AID 1845192). Further: nearly all actives have a fitted effect of over 65% in size. On activity change, negative = inhibition: on the % scale 0 is the no-effect control and ±100 the full control effect. The method, boiled down:
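NADPH consumption followed by fluorescence at 340/450 nm, t=0 and after 15 min at room temperature. Reaction started with cumene hydroperoxide (0.5 mM final) after 30 min compound–GPX4 preincubation; final 200 nM GPX4, 100 nM GR, 1 mM GSH, 0.5 mM NADPH.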

The target of test [7] is Catechol O-methyltransferase (Homo sapiens) (UniProt P21964). Nature of the test: Confirmatory Screen for Target Class Profiling of Small Molecule Inhibitors of Methyltransferases (AID 1745852; calls by dose curve). Conditions: MTase-Glo luminescence, SAH detection, recombinant enzyme; measured here: COMT max response; stronger effect = lower value.
Chain of Catechol O-methyltransferase (Homo sapiens) (P21964 whole entry, looked up): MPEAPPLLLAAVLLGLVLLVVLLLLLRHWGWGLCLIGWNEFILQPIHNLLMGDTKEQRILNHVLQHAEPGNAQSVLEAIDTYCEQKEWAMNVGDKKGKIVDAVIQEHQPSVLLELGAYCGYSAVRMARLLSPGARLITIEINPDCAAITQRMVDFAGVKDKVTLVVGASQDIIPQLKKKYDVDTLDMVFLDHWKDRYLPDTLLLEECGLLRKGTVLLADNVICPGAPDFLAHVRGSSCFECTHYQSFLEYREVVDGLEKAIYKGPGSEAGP
Test [8] deals with Guanidinoacetate N-methyltransferase (Homo sapiens) (UniProt Q14353). The test is described as above. Conditions: MTase-Glo luminescence, SAH detection, recombinant enzyme; at 57.3 µM (top of the series).
The target of test [9] is Nicotinamide N-methyltransferase (Homo sapiens) (UniProt P40261). Described as above. Particulars: MTase-Glo luminescence, SAH detection, recombinant enzyme; measured here: NNMT max response; stronger effect = lower value.
Chain of Nicotinamide N-methyltransferase (Homo sapiens) (P40261 whole entry, looked up): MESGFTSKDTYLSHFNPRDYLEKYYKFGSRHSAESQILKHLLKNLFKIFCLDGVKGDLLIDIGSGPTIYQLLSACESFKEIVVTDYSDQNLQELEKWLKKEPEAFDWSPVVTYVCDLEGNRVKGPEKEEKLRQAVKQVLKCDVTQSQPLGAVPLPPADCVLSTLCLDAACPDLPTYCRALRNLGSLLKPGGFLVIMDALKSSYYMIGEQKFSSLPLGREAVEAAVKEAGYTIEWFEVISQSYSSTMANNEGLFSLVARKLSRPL
The target in test [10] is Phenylethanolamine N-methyltransferase (Homo sapiens) (UniProt P11086). The test is described as above. Conditions: MTase-Glo luminescence, SAH detection, recombinant enzyme; measured here: PNMT max response; stronger effect = lower value.
Chain of Phenylethanolamine N-methyltransferase (Homo sapiens) (P11086 whole entry, looked up): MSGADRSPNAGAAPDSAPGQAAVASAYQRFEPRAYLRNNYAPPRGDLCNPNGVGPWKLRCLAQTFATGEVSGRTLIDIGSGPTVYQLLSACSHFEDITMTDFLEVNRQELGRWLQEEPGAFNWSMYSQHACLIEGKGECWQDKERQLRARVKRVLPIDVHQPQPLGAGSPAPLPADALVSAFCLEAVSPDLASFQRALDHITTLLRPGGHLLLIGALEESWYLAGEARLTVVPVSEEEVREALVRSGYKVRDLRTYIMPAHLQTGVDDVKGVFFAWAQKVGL
Test [11] can be described thus: HepG2 viability counterscreen (readout 2: ATP content) against the NCATS DSHEA and TCM libraries (AID 1794840).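 Further: HepG2 cells exposed to substances for about 24 h; 0% is about no effect.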 The method, boiled down: (§1)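 HepG2 cells (1,000 cells/well) attached ~4 h, then treated ~24 h at 37C with substances. Protease activity read by GF-AFC (25 uM final, 30 min, Ex/Em 380/510 nm); ATP content then by CellTiter-Glo luminescence.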
On the technique in general: A counterscreen serves to expose hits that act by an unwanted route or on another target.

The nature of test [12]: HepG2 viability counterscreen (readout 1: protease activity) against the NCATS DSHEA and TCM libraries (AID 1794841).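 Further: cells exposed to compounds for about 24 h before the protease read; 0% is about no effect.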 An outline of the steps: as §1
The target of test [13] is Luciferin 4-monooxygenase (Photinus pyralis) (UniProt P08659). Description: Primary firefly luciferase (FLuc) qHTS assay for identification of artifact compounds. (AID 1845220). Further: nearly all actives have a fitted effect of over 60% in size.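 On activity change, negative = inhibition: plate controls were DMSO vehicle for no effect and no enzyme for full effect.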 Conditions: outcome: dose series up to 54.1 µM unless noted. An outline of the steps: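 FLuc 10 nM; luciferin 10 uM; ATP 10 uM; Tris-acetate pH 7.6, Mg-acetate 10 mM; 15 min RT preincubation; 5 min reaction; luminescence.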

Test [14] is described as follows: Primary fluorescence-based thiol-reactive (MSTI) qHTS assay for identification of artifact compounds. (AID 1845221).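 Further: thiol-reactive compounds lower the probe fluorescence signal; nearly all actives have a fitted effect of over 65% in size.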 The method, boiled down: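 Probe: MSTI 4 uM, PBS pH 7.4, 2% DMSO. Incubation 1 h, RT, light-protected. Readout fluorescence 525/598 nm.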
For test [15], the system named is Nanoluciferase (engineered Oplophorus gracilirostris luciferase). Nature of the test: Primary Nanoluciferase (NLuc) qHTS assay for identification of artifact compounds. (AID 1845222).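 Further: NLuc secreted into diluted conditioned medium of S16 cells; 0% = DMSO and -100% = no enzyme.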 An outline of the steps: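 NLuc from S16 cell medium (1:55) plus test compounds, 15 min, room temperature. Luminescence after Nano-Glo (1:100) addition, 5 min.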
Test [16] is described as follows: NCATS anti-infectives library activity on the primary C. elegans qHTS viability assay (AID 1745855; calls by dose curve). Particulars: C. elegans worm area imaging, day 7; at 41.8 µM (top of the series). An outline of the steps: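 Titration-based screen in worms: eggs hatched overnight in M9, L1 larvae fed TOP10 capsules in S medium with compound, incubated 21 °C for 7 days; fluorescent objects gated by size and intensity at days 0, 3 and 7.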

Test [17] can be described thus: Viability counterscreen for antagonist of constitutive androstane receptor (CAR) against the NCATS DSHEA and TCM libraries (AID 1794837).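 Further: compound exposure lasted 24 h before viability reading; 0% is about no effect.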 The method, boiled down:
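HepG2-CYP2B6-hCAR cells (2,500/well) were allowed to attach for 5 h, then exposed to compounds with 48 uM CITCO for 24 h at 37C. Viability was read by CellTiter-Fluor fluorescence after 1 h.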

A short description of test [18]: Viability counterscreen for agonist of constitutive androstane receptor (CAR) against the NCATS DSHEA and TCM libraries (AID 1794838). Further: 0% is about no effect. An outline of the steps:
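HepG2-CYP2B6-hCAR cells (2,500/well) attached 5 h, then got compounds plus 0.75 uM PK11195 final. After 24 h at 37C, viability read by CellTiter-Fluor fluorescence (Ex/Em 405/540 nm).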

The target of test [19] is Nuclear receptor subfamily 1 group I member 3 (Homo sapiens) (UniProt Q14994). Nature of the test: Primary qHTS for agonist of constitutive androstane receptor (CAR) against the NCATS DSHEA and TCM libraries (AID 1794839).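 Further: HepG2 cells expressing human CAR with a CYP2B6 reporter plus PK11195 antagonist; 0% is about no effect.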 An outline of the steps: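 HepG2-CYP2B6-hCAR cells (2,500/well) were attached for 5 h, then treated for 24 h at 37 °C with compounds plus 0.75 µM PK11195. Luciferase luminescence (ONE-Glo) was read, with CellTiter-Fluor viability (Ex/Em 405/540 nm).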
Chain of Nuclear receptor subfamily 1 group I member 3 (Homo sapiens) (Q14994 whole entry, looked up): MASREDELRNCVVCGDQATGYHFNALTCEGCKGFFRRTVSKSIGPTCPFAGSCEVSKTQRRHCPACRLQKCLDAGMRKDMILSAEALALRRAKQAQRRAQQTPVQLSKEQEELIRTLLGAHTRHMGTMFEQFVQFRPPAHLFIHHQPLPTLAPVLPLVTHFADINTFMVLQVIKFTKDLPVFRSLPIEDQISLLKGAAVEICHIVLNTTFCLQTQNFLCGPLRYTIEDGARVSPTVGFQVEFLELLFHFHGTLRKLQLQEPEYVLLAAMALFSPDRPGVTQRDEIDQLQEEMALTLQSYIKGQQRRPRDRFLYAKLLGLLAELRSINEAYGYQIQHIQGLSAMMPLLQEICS

Chain of Phospholipid hydroperoxide glutathione peroxidase GPX4 (Homo sapiens) (P36969 whole entry, looked up): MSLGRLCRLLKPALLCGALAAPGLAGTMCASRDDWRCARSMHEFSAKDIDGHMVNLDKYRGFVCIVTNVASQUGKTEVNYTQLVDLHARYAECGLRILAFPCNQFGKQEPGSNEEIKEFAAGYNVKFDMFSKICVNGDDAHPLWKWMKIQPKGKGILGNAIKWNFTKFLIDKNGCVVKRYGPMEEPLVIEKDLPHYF
Chain of Metallo-beta-lactamase type 2 (Klebsiella pneumoniae) (C7C422 whole entry, looked up): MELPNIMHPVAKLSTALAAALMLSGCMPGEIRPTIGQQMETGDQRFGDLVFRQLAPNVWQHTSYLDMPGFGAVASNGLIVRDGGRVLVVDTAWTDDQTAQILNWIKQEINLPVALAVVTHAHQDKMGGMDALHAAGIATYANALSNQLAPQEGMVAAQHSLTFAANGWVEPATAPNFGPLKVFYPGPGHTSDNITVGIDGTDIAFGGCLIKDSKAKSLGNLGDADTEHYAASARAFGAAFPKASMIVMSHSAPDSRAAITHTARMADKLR
Chain of Glutathione peroxidase 1 (Homo sapiens) (P07203 whole entry, looked up): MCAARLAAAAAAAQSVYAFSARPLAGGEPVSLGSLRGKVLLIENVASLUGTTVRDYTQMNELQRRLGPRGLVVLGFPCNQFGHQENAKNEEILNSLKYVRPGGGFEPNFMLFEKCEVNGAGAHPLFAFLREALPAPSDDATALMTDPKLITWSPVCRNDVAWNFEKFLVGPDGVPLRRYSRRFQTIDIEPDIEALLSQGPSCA

As for `Cc1c(Cl)cccc1Nc1ccccc1C(=O)O`, the Potency result in [1] is “inactive”. Further, the Potency in test [2] is 44.1 µM (active).
On to `CC(CN1c2ccccc2Sc2ccccc21)N(C)C` (stereo not given), for which the outcome in [3] and in [4] was “inactive” in each case. The Potency result in test [5] and in test [6] was “inactive” in each case.
`Cc1cc2nc3c(=O)[nH]c(=O)nc-3n(C[C@H](O)[C@H](O)[C@H](O)CO)c2cc1C`: in [2], the Potency entry is “inactive”.
In the case of `NC(N)=NCCC[C@H](N)C(=O)O`, the activity was 6.47% in [7], -0.737% in test [9] and 6.66% in [10]. Moreover, in test [8], the activity change, negative = inhibition was -1.16%. Moreover, the outcome in [11], in test [12] and in test [4] was “inactive” each time. Also, the Potency result in [5] and in [6] was “inactive” throughout.
Consider `CC(C)(O)c1ccccc1CC[C@@H](SCC1(CC(=O)O)CC1)c1cccc(/C=C/c2ccc3ccc(Cl)cc3n2)c1`, for which the Potency result in [1], in test [5], in test [6] and in test [14] was “inactive” in each case. For the same compound, the activity was -3.13% in test [7], -24.6% in test [9] and -2.75% in [10]. In addition, in test [8], the activity change, negative = inhibition was -3.41%. Besides, the outcome in test [13] and in test [15] was “inactive” in each case.
As for `CC[C@H]1CN2CCc3cc(OC)c(OC)cc3[C@@H]2C[C@@H]1C[C@H]1NCCc2cc(OC)c(OC)cc21`, the outcome in test [16] and in test [4] was “inactive” each time. The Potency entry in test [5] and in test [6] was “inactive” each time.
Regarding `Cc1cc(N)c2ccccc2[n+]1CCCCCCCCCC[n+]1c(C)cc(N)c2ccccc21`, the activity in test [7] is 2.05%; in [9] it was -23.8%; in test [10] it was 3.98%. The activity change, negative = inhibition in test [8] is -0.381%. For the same compound, the outcome in test [4], in [13] and in test [15] was “inactive” in each case. For the same compound, the Potency result in test [5], in [6] and in [14] was “inactive” throughout.
As to `COc1ccc(Cl)cc1C(=O)NCCc1ccc(S(=O)(=O)NC(=O)NC2CCCCC2)cc1`, the figures for the activity in test [7], in test [9] and in [10] were -8.62%, -22.1% and -3.2%, respectively. Moreover, the activity change, negative = inhibition in test [8] was -1.47%. Besides, the outcome in test [4] and in [13] was “inactive” throughout. Further, the Potency entry in test [5], in test [6] and in test [14] was “inactive” in each case.
As for `O=C(O)c1ccccc1O`, the outcome in [3], in [17], in test [18], in test [19], in test [11] and in test [12] was “inactive” throughout.
For `CCN(CC)C(C)CN1c2ccccc2Sc2ccccc21` (stereo not given), the Potency entry in [1], in test [5] and in [6] was “inactive” each time. The Potency in test [2] was 55.5 µM (active). In test [4], the outcome was “inactive”.
For the compound `O=C(O)c1ccccn1`, in [3], the outcome was “inactive”. Besides, the Potency result in test [5] and in test [6] was “inactive” in each case.
With `CC(C)(C)[C@]1(O)CCN2C[C@H]3c4ccccc4CCc4cccc(c43)[C@@H]2C1`, the activity in test [7] was -2.14%; in test [9], -19.3%; in test [10], -4.4%. Moreover, the activity change, negative = inhibition in [8] is 6.2%. In addition, the outcome in test [4] was “inactive”. The Potency entry in test [5] and in test [6] was “inactive” throughout.
